In publication PMC5540273 (PLoS ONE, 2017):

How the values were obtained:
Settings in all cases: concentration: 1 μM, replicates: in singlicate; n = 1
PAK1 = test system: PAK1
PAK2 = test system: PAK2
PAK3 = test system: PAK3
PAK4 = test system: PAK4
PAK6 = test system: PAK6
PAK7 = test system: PAK7
PCTK1 = test system: T1, PCTK1
T1 construct: gene CDK16

PCTK2 = test system: T2, PCTK2
T2 construct: gene CDK17

PCTK3 = test system: T3, PCTK3
T3 construct: gene CDK18

PDGFRA = test system: PDGFRA
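Note: KINOMEscan kinase panel screen.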

Q: What does the source list for `CC(=O)Nc1n[nH]c2ncc(-c3ccccc3)cc12` [SB-548492]?
A: %Inh (PAK1): 0%; %Inh (PAK2): 32%; %Inh (PAK3): 0%; %Inh (PAK4): 4%; %Inh (PAK6): 12%; %Inh (PAK7): 0%; %Inh (PCTK1): 3%; %Inh (PCTK2): 7%; %Inh (PCTK3): 4%; %Inh (PDGFRA): 51%

Q: With `Nc1nc(-c2ccc3c(N)n[nH]c3c2)cc(N2CCCCC2)n1` [GSK2228768] as the molecule, how does the “%Inh” value (PAK1) read?
A: 2%

Q: And the “%Inh” value (PAK2)?
A: 20%

Q: What about the “%Inh” value (PAK3) of the same molecule?
A: 6%

Q: What about the “%Inh” value (PAK4) of the same molecule?
A: 0%

Q: What about the “%Inh” value (PAK6) of the same molecule?
A: 0%

Q: And the “%Inh” value (PAK7)?
A: 0%

Q: And the “%Inh” value (PCTK1)?
A: 5%

Q: And the “%Inh” value (PCTK2)?
A: 0%

Q: What about the “%Inh” value (PCTK3) of the same molecule?
A: 9%

Q: What about the “%Inh” value (PDGFRA) of the same molecule?
A: 0%

Q: `O=C(Nc1ccccc1F)NC1CCN(c2ccnc(Nc3ccc(F)cc3)n2)C1` (centres unmarked) [GSK1379722] was tested. Which “%Inh” value (PAK1) did it give?
A: 2%

Q: What about the “%Inh” value (PAK2) of the same molecule?
A: 16%

Q: And the “%Inh” value (PAK3)?
A: 0%

Q: What about the “%Inh” value (PAK4) of the same molecule?
A: 0%

Q: What about the “%Inh” value (PAK6) of the same molecule?
A: 0%

Q: What about the “%Inh” value (PAK7) of the same molecule?
A: 0%

Q: What about the “%Inh” value (PCTK1) of the same molecule?
A: 6%

Q: What about the “%Inh” value (PCTK2) of the same molecule?
A: 0%

Q: And the “%Inh” value (PCTK3)?
A: 18%

Q: And the “%Inh” value (PDGFRA)?
A: 0%

Q: `FC(F)(F)c1ccc(-c2nn3ncccc3c2-c2ccnc(Nc3cccc(C(F)(F)F)c3)n2)cc1` [GW828205] was tested. Which “%Inh” value (PAK1) did it give?
A: 37%

Q: And the “%Inh” value (PAK2)?
A: 30%

Q: What about the “%Inh” value (PAK3) of the same molecule?
A: 0%

Q: What about the “%Inh” value (PAK4) of the same molecule?
A: 7%

Q: What about the “%Inh” value (PAK6) of the same molecule?
A: 20%

Q: And the “%Inh” value (PAK7)?
A: 0%

Q: And the “%Inh” value (PCTK1)?
A: 0%

Q: What about the “%Inh” value (PCTK2) of the same molecule?
A: 0%

Q: What about the “%Inh” value (PCTK3) of the same molecule?
A: 0%

Q: And the “%Inh” value (PDGFRA)?
A: 0%

Q: With `O=c1cc(N2CCOCC2)nc2n(Cc3cccc(Cl)c3)ccn12` [GSK2296823] as the molecule, how does the “%Inh” value (PAK1) read?
A: 6%

Q: What about the “%Inh” value (PAK2) of the same molecule?
A: 10%

Q: What about the “%Inh” value (PAK3) of the same molecule?
A: 0%

Q: What about the “%Inh” value (PAK4) of the same molecule?
A: 0%

Q: And the “%Inh” value (PAK6)?
A: 0%

Q: And the “%Inh” value (PAK7)?
A: 53%

Q: What about the “%Inh” value (PCTK1) of the same molecule?
A: 5%

Q: And the “%Inh” value (PCTK2)?
A: 0%

Q: What about the “%Inh” value (PCTK3) of the same molecule?
A: 17%

Q: What about the “%Inh” value (PDGFRA) of the same molecule?
A: 0%

Q: Which “%Inh” value (PAK1) does the source give for `CSc1ccc(NC2=C(c3ccccc3Cl)C(=O)NC2=O)cc1` [SB-342411] here?
A: 0%

Q: What about the “%Inh” value (PAK2) of the same molecule?
A: 0%

Q: And the “%Inh” value (PAK3)?
A: 14%

Q: What about the “%Inh” value (PAK4) of the same molecule?
A: 29%

Q: And the “%Inh” value (PAK6)?
A: 8%

Q: And the “%Inh” value (PAK7)?
A: 15%

Q: What about the “%Inh” value (PCTK1) of the same molecule?
A: 29%

Q: What about the “%Inh” value (PCTK2) of the same molecule?
A: 31%

Q: And the “%Inh” value (PCTK3)?
A: 67%

Q: What about the “%Inh” value (PDGFRA) of the same molecule?
A: 0%

Q: For `Cl.Cn1ccc(-c2cccc(Nc3ccnc4cc(-c5nccs5)ccc34)c2)n1` [GW525701], which “%Inh” value (PAK1) is on record?
A: 0%

Q: And the “%Inh” value (PAK2)?
A: 0%

Q: What about the “%Inh” value (PAK3) of the same molecule?
A: 18%

Q: And the “%Inh” value (PAK4)?
A: 0%

Q: What about the “%Inh” value (PAK6) of the same molecule?
A: 0%

Q: What about the “%Inh” value (PAK7) of the same molecule?
A: 100%

Q: What about the “%Inh” value (PCTK1) of the same molecule?
A: 0%

Q: And the “%Inh” value (PCTK2)?
A: 0%

Q: And the “%Inh” value (PCTK3)?
A: 30%

Q: What about the “%Inh” value (PDGFRA) of the same molecule?
A: 0%

Q: How did the “%Inh” value (PAK1) turn out when `CS(=O)(=O)CCNCc1ccc(-c2ccc3ncnc(Nc4ccc(OCc5ccccc5)c(Cl)c4)c3c2)o1.Cl` [GW574783] was run?
A: 0%

Q: What about the “%Inh” value (PAK2) of the same molecule?
A: 0%

Q: What about the “%Inh” value (PAK3) of the same molecule?
A: 7%

Q: What about the “%Inh” value (PAK4) of the same molecule?
A: 0%

Q: What about the “%Inh” value (PAK6) of the same molecule?
A: 0%

Q: And the “%Inh” value (PAK7)?
A: 0%

Q: And the “%Inh” value (PCTK1)?
A: 0%

Q: And the “%Inh” value (PCTK2)?
A: 0%

Q: And the “%Inh” value (PCTK3)?
A: 0%

Q: And the “%Inh” value (PDGFRA)?
A: 0%
